The source of these data is PubChem BioAssay AID411 (National Center for Advancing Translational Sciences (NCATS), 2006).

The structures appear in SMILES notation. In all, about 72,000 compounds went through this assay and about 1,600 (2.2%) were called active. A call without a number means that no potency is given here. The sample holds actives, similar compounds and a random draw of the others, so the mix is not that of the screen. Values without a mark were called inactive. Calls follow the shape of the dose curve; as a rule, active = well fitted inhibition curve with a large enough effect; inconclusive = small, poorly fitted or top-dose-only effect; inactive = flat fitted curve, though single readings scatter.
Potency is read from the fitted curve at half-maximal effect.

The target in the experiment is Luciferin 4-monooxygenase (Photinus pyralis) (UniProt P08659). The experiment is described as follows: qHTS Assay for Inhibitors of Firefly Luciferase. Also: nearly all actives have a fitted effect of over 40% in size. The settings on record: purified firefly luciferase, luminescence, 8 min; series mostly up to 57.1 µM. The procedure, abridged: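 Compounds were tested as concentration series (qHTS) against purified P. pyralis luciferase with luciferin and 10 uM ATP in 50 mM imidazole pH 7.2, 50 mM KCl, 7 mM MgCl2, 0.01% Tween 20, 0.05% BSA. Luminescence was read after 8 min at ambient temperature.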
Luciferin 4-monooxygenase (Photinus pyralis), sequence (P08659 whole entry, looked up): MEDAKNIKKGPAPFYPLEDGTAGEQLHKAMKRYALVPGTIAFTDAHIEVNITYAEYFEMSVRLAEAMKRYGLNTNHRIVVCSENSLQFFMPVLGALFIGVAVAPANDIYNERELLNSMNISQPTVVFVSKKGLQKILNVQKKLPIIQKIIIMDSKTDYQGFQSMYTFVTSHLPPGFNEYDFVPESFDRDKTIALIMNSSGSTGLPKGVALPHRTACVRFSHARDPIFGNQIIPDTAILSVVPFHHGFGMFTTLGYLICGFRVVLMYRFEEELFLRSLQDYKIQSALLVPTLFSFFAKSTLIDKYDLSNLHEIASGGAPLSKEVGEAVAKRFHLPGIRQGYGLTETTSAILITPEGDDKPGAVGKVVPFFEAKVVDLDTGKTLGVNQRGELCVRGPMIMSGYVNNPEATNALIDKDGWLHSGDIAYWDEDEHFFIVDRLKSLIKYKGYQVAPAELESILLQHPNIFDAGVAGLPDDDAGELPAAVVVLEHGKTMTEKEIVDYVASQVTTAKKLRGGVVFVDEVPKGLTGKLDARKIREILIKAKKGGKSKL
Take `CCc1ccc2oc(-c3ccc(N)cc3)nc2c1`: the Potency is 2 µM (active).

Turning to `CCCCC[C@H](O)CCCC(=O)O`, the Potency entry was “inactive”.

For the compound `O=C(c1cc(-c2ccccc2O)on1)N1CCCC1`, the Potency entry is “inactive”.

`CCOC(=O)Cc1csc(NC(=O)C(C)(C)C)n1`: the Potency entry is “inactive”.

Take `CCC(=O)Nc1cccc(NC(=O)c2cccnc2)c1`: the Potency entry is “inactive”.

As to `COC(=O)C1C(=O)c2c([nH]c(C(=O)OCCSC)c2C)CC1C` (configuration not stated), the Potency was 7.94 µM (active).

For the compound `c1coc(-c2nc3nc4ccccc4n3nc2-c2ccco2)c1`, the Potency result was “inactive”.

With `CCOC(=O)C1CCCCN1Cc1ccc(OC)c(OC)c1OC` (configuration not stated), the Potency entry is “inactive”.

Regarding `Cc1cc(=O)oc(C)c1C(=O)Nc1cnc2ccccc2c1`, the Potency result was “inactive”.

On to `CCOP1(=O)C=C(C(C)(C)C)OC1c1ccc(F)cc1` (configuration not stated), for which the Potency result was “inactive”.

For `COc1ccc(-c2nc3n(c2Br)CCC3)cc1`, the Potency was 12.6 µM (active).

Regarding `COc1ccccc1-c1cc(C(=O)N2CCCCC2)no1`, the Potency is 25.1 µM (active).

For the compound `Fc1ccc2nc(N3CCCCC3)sc2c1`, the Potency was 25.1 µM (active).

As for `CCOC(=O)c1cc(-c2nnc(-c3cc(OC)c(OC)c(OC)c3)o2)c(C)nc1C`, the Potency entry is “inactive”.

As to `O=C1CC2(CCCCC2)Oc2ccc(OCC(=O)N3CCOCC3)cc21`, the Potency entry was “inactive”.

With `CCCOC(=O)c1[nH]c2c(c1C)C(=O)CC(c1cc(OC)c(OC)c(OC)c1)C2` (configuration not stated), the Potency entry is “inactive”.

`COc1ccc(OC)c([C@H](O)CNC(=O)CN)c1`: the Potency entry was “inactive”.

Consider `Cc1ccc(C(=O)NCC2CCCO2)o1` (configuration not stated), for which the Potency entry was “inactive”.

Regarding `COc1ccc(NC(=O)c2c(C)oc3c2CCCC3)cc1`, the Potency result was “inactive”.

Consider `CC1=C(C(=O)OCc2ccccc2)C(c2ccco2)n2ncnc2N1` (configuration not stated), for which the Potency entry was “inactive”.

Consider `CCCCCC(=O)Nc1ccc2oc(-c3ccncc3)nc2c1`, for which the Potency result was “inactive”.

Regarding `COc1ccccc1N1CCN(CCN2C(=O)c3ccccc3C(C)(C)C2=O)CC1`, the Potency result was “inactive”.

With `Cc1ccnc(N2CCC(C(=O)NC3CCCCCC3)CC2)n1`, the Potency entry was “inactive”.

On to `CCOC(=O)c1nc(-c2ccc3c(c2)OCO3)[nH]c1C`, for which the Potency is 15.8 µM (active).

Consider `O=C(OCCO)c1cc(Cl)c(C(=O)OCCO)cc1Cl`, for which the Potency entry is “inactive”.

Take `CC(=O)c1c(C)n(-c2ccc(N(C)C)cc2)c2ccc(OCC(N)=O)cc12`: the Potency entry is “inactive”.

As to `Cc1nn2c3ccccc3nc2n(C)c1=O`, the Potency result is “inactive”.

Turning to `Cc1ccc(C(=O)CSc2nc3ccccc3c(=O)n2N)o1`, the Potency entry was “inactive”.

Take `CC(C)C(=O)Nc1cccc(C(=O)Nc2ccc3c(c2)OCO3)c1`: the Potency was 15.8 µM (active).

Consider `CCOC(=O)c1cc2cc(-c3c(C(=O)OCC)oc4cc(O)cc(O)c4c3=O)ccc2o1`, for which the Potency entry was “inactive”.

With `O=C(NCc1ccccn1)c1cc2ccccc2oc1=O`, the Potency entry is “inactive”.

As for `Cc1ccnc(-n2sc3ccccc3c2=O)n1`, the Potency is 20 µM (active).

Consider `Cc1ccc(Cn2ccc(NC(=O)c3cc(C(C)C)on3)n2)cc1`, for which the Potency entry is “inactive”.

On to `CCc1ccc(-c2nnn(Cc3nn[nH]n3)n2)cc1`, for which the Potency entry is “inactive”.

For the compound `Cn1c(=O)c(-c2ccccc2)nc2cnc(N3CCNCC3)nc21`, the activity change, negative = inhibition is -0.109% [at 11.4 µM].

For the compound `CCCCc1nc2c(=O)[nH]c3ccccc3c2o1`, the Potency entry was “inactive”.

As for `COc1ccc(OC)c(C(=O)CSc2nnc(-c3cccs3)o2)c1`, the Potency entry is “inactive”.

Regarding `O=C(CCCOc1ccccc1)Nc1cccc(C(=O)O)c1`, the Potency result was “inactive”.

For `COc1ccc2nc(NC(=O)c3ccc(Br)s3)sc2c1`, the Potency is 12.6 µM (active).

Turning to `Cc1ccc(OCC(O)CN2CCN(CC(O)COc3ccc(C)cc3Cl)CC2)c(Cl)c1` (configuration not stated), the Potency result was “inactive”.

Consider `CCOC(=O)N1CCC(NC(=O)c2ccc3nc(N4CCOCC4)sc3c2)CC1`, for which the Potency entry was “inactive”.

Turning to `C/C(=C\C(=O)c1cccnc1)Nc1ccc(C)c(C)c1`, the Potency was 12.6 µM (active).

Consider `O=C(c1cc(-c2cccs2)on1)N1CCCCC1`, for which the Potency is 15.8 µM (active).

`CCOC(=O)NCc1ccc2c(c1)OCO2`: the Potency entry was “inactive”.

Consider `Cc1c(O)c(Br)c(C)c(O)c1Br` (tested in a mixture with another compound), for which the activity change, negative = inhibition was -10.4% [at 11.4 µM].

For the compound `COC(=O)COc1ccc2oc(=O)cc(C)c2c1`, the Potency entry was “inactive”.

On to `C(=C\c1ccccc1)/CSc1nnc(-c2cccnc2)n1Cc1ccco1`, for which the Potency entry was “inactive”.

In the case of `Cc1ccc(S(=O)(=O)NCc2cn3ccsc3n2)c(C)c1`, the Potency entry was “inactive”.

`CCCC(=O)Nc1ccc2c(c1)nc1n2CCSC1`: the Potency result is “inactive”.

On to `CN1CCC2(CC1)CCN(S(=O)(=O)c1ccccc1)CC2`, for which the activity change, negative = inhibition was 1.62% [at 11.4 µM].

Consider `O=C(C1CCN(S(=O)(=O)Cc2ccccc2)CC1)N1CCCc2ccccc21`, for which the Potency result was “inactive”.

With `Nc1ccc(-c2nnc(-c3ccc(-c4ccccc4)cc3)o2)cc1`, the Potency result is “inactive”.

In the case of `C/C(=C\c1ccco1)C1Nc2cccc3cccc(c23)N1`, the Potency entry was “inactive”.

On to `Cc1cc2nc(-c3ccc(NC(=O)c4cccnc4)cc3)oc2cc1C`, for which the Potency was 12.6 µM (active).

Turning to `O=C(Cn1[nH]c(=O)c2ccccc2c1=O)Nc1cccc(-c2nnc3n2CCCCC3)c1`, the Potency result was “inactive”.

As to `COc1cc(OC)c(C(=O)NC2CCCCCC2)cc1OC`, the Potency entry was “inactive”.

For `Cn1cccc1Cc1nnc(SCC(=O)NCc2ccc3c(c2)OCO3)n1CCc1ccccc1`, the Potency result was “inactive”.

For `C[C@H](CCC(=O)NCC(=O)O)[C@H]1CC[C@H]2[C@H]3[C@@H](C[C@@H](O)[C@]12C)[C@]1(C)CC[C@H](O)C[C@@H]1C[C@@H]3O`, the Potency result is “inactive”.

Turning to `N[C@H](C(=O)O)c1ccc(C(=O)O)c(O)c1`, the Potency result is “inactive”.

Consider `CCCOC(=O)C1=C(C)NC2=C(C(=O)C(C(=O)OC)C(C)C2)C1c1ccc(N(C)C)cc1` (configuration not stated), for which the Potency result was “inactive”.

For the compound `CCCCOc1ccc(-c2ncc(C(=O)OCC)c(N)n2)cc1`, the Potency entry is “inactive”.

Take `Cc1nn(-c2ccccc2)c2sc(C(=O)N(Cc3ccco3)C(C)C(=O)NC(C)(C)C)cc12` (configuration not stated): the Potency result is “inactive”.

For the compound `O=C1C=C(NCCNc2c(F)c(F)c(CO)c(F)c2F)CCC1`, the Potency entry is “inactive”.

In the case of `O=C(Nc1cccnc1)c1noc2c1CCCCC2`, the Potency is 12.6 µM (active).

On to `COc1cccc(Cn2c(=O)c(CCc3ccccc3)nc3cnc(N(C)C)nc32)c1`, for which the activity change, negative = inhibition was 0.592% [at 11.4 µM].

Take `O=c1c(-c2ccc(F)cc2)nc2cncnc2n1-c1ccccc1`: the activity change, negative = inhibition is 0.918% [at 11.4 µM].

Regarding `Cc1ccc(NC(=O)c2cc(-c3ccc(C)o3)nc3ccccc23)nc1`, the Potency is 12.6 µM (active).

`NC(=O)c1ccccc1NC(=O)c1ccccc1F`: the Potency entry was “inactive”.

For the compound `O=C(NCc1cn2ccsc2n1)Nc1cccc(Cl)c1`, the Potency entry was “inactive”.

For the compound `Fc1cc(F)c2nc(N3CCOCC3)sc2c1`, the Potency entry is “inactive”.

As to `Cc1ccc(-c2noc(CCC(N)=O)n2)cc1`, the Potency result was “inactive”.

Regarding `O=C1C(C=NCC2CCCO2)=C(O)c2ccccc21` (configuration not stated), the Potency was 15.8 µM (active).

On to `CCn1nnc(NC(=O)c2c(OC)cccc2OC)n1`, for which the Potency entry is “inactive”.

Regarding `c1ccc(-n2ncc3c2ncn2c(C4CCCCC4)nnc32)cc1`, the Potency result is “inactive”.

Turning to `CC(C)c1ccc(-c2nn[nH]n2)cc1`, the Potency was 15.8 µM (active).

Regarding `CCOC(=O)CCc1c(C)c(C#N)c2[nH]c3ccccc3n2c1=O`, the Potency entry is “inactive”.

Take `COc1ccc(C(=O)Nc2cccnc2)cc1C(=O)Nc1cccnc1`: the Potency entry was “inactive”.

As for `CN(C(=O)c1ccno1)c1nnc(-c2cccnc2)s1`, the Potency entry was “inactive”.

For the compound `COc1cccc(-c2nc(S(=O)(=O)c3ccccc3)c(N3CCOCC3)o2)c1`, the Potency entry is “inactive”.

In the case of `O=c1c2c(nc3n1CCCCC3)sc1c(O)cccc12`, the Potency is 15.8 µM (active).

As for `CCC(CC)C(=O)Nc1cccc(C(=O)N2CCCC2)c1`, the Potency result was “inactive”.

As for `O=S(=O)(c1ccc(Sc2nnc3ccccn23)nc1)N1CCOCC1`, the Potency entry was “inactive”.

`O=C(c1ccncc1)N1CCC2(CCCN(C(c3ccccc3)c3ccccc3)C2)CC1`: the activity change, negative = inhibition is -0.104% [at 11.4 µM].

Consider `COc1ccc(-c2cc3n(n2)CCc2nc4ccccc4n2-3)cc1`, for which the Potency entry was “inactive”.

For the compound `COc1ccc(N=Cc2c(O)[nH]c3ccccc23)cc1OC`, the Potency was 15.8 µM (active).

On to `CN=C1SC(C(=O)O)CC(=O)N1C` (configuration not stated), for which the Potency entry is “inactive”.

With `Cn1c(CNC(=O)C(C)(C)C)nc2ccccc21`, the Potency entry is “inactive”.

With `CCOc1ccc(N(CC(=O)NCc2ccc(OC)cc2)S(=O)(=O)c2c(C)noc2C)cc1`, the Potency entry was “inactive”.

`CNC(=O)NCCN1CCCC1=O`: the Potency result is “inactive”.

For the compound `COc1cccc(OCC(=O)Nc2ccccc2C(N)=O)c1`, the Potency was 6.31 µM (active).

For `CCNC(=O)CCc1nc(-c2ccc(C(C)(C)C)cc2)no1`, the Potency was 5.01 µM (active).

For `Cc1cc(N2CCCCC2)nc2ccc(Cc3ccc4nc(N5CCCCC5)cc(C)c4c3)cc12`, the activity change, negative = inhibition was 0.114% [at 11.4 µM].

As to `CCOC(=O)c1c(C)[nH]c(C(=O)COc2ccc3c(c2)OCO3)c1C`, the Potency entry is “inactive”.

As to `O=C(O)CS(=O)c1ccc2c3c(cccc13)C(=O)c1ccccc1-2` (configuration not stated), the activity change, negative = inhibition is -1.48% [at 11.4 µM].

In the case of `COc1ccc(C(=O)N2CCC[C@@]3(CCN(C(=O)NC(C)C)C3)C2)cc1`, the activity change, negative = inhibition is -0.0908% [at 11.4 µM].

`O=C(c1cccs1)N1CCC(c2nc3ccccc3s2)CC1`: the Potency result is “inactive”.

For the compound `Brc1cccc(-c2nnc3n2CCC3)c1`, the Potency result is “inactive”.

For `O=C(COc1ccc2oc3c(c2c1)CCCC3)Nc1ccccn1`, the Potency entry was “inactive”.

Consider `COc1cc2c(cc1OC)C(c1ccncc1)CC(=O)N2` (configuration not stated), for which the Potency result was “inactive”.

In the case of `N#CCCN(CCC#N)c1nnc(-c2ccccc2)s1`, the Potency entry was “inactive”.

On to `N#CC1=C(N)C(C#N)(C#N)[C@H](c2ccsc2)[C@H]2COCC=C12`, for which the Potency entry is “inactive”.

Regarding `CCOC(=O)CSc1nnc(-c2ccncc2)o1`, the Potency entry was “inactive”.

Turning to `N#Cc1c2c(c(-c3ccccc3)[nH]c1=O)CCCC2`, the Potency result is “inactive”.

On to `Oc1ccc(-c2csc(Nc3cccnc3)n2)cc1`, for which the Potency entry was “inactive”.

Turning to `CC(=NCC1CCCO1)c1c(O)[nH]c(=O)[nH]c1=O` (configuration not stated), the Potency entry is “inactive”.

As for `CNC(=O)c1ccc2nc(NC(C)=O)sc2c1`, the Potency entry is “inactive”.

Regarding `CCN(CC)S(=O)(=O)c1cccc(C(=O)Nc2ccccc2)c1`, the Potency result is “inactive”.

Regarding `CCOc1ccc2nc(N3CCCN(C(=O)Nc4ccccc4C)CC3)c(C#N)cc2c1`, the Potency entry is “inactive”.

As to `O=c1c(-c2ccc(F)c(F)c2)nc2cncnc2n1-c1ccccc1`, the activity change, negative = inhibition was 1.37% [at 11.4 µM].

On to `C#CC(C)(C)NC(=O)CSc1nc2c(c(=O)n(C)c(=O)n2C)n1CCCC`, for which the Potency entry was “inactive”.

`CCCOc1ccc(-c2nc(N)n[nH]2)cc1`: the Potency was 15.8 µM (active).

As to `Cc1nc2ccccc2c2oc(C(=O)NCC3CCCO3)cc12` (configuration not stated), the Potency entry is “inactive”.
